This is part of a sample that, as a whole, favours compounds with a hit. Of some 83,000 tested, about 20% had one in any assay.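 Note: values are percent growth. 100 is the growth of untreated cells, values between 100 and 0 indicate rising inhibition; between -100 and 0 indicates cell death.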 Unmarked numbers belong to inactive results. Activity calls are given as the source filed them. The calls were made as follows: active = growth percent below 10; inactive = the rest.

The first test concerns CCRF-CEM leukemia. In words: NCI-60 one-dose screen, 48 h (100 = growth as untreated, 0 = no growth, -100 = all killed). To be noted: 10 µM unless noted.
As for `c1ccc(Cn2cnc3ccc(-c4nc(-c5ccc6c(c5)ncn6C5CCCCC5)cn5ccnc45)cc32)cc1`, the growth was 5.6% (active). The same measure, in the same setting: the figure for `N/C(=N\C(N)=N\c1nc2ccccc2s1)c1cccc(Cl)c1` is 73.3%; for `O=C(Cc1ccccc1)NNc1nc(Cl)nc(N2CCN(C(c3ccccc3)c3ccccc3)CC2)n1` it is 11.1%; for `CCN(CC)c1ccc(C(=O)c2ccccc2)cc1` it is 104%. Still for that read-out and setting: the figure for `O=C(Nc1ncc(Cc2cc(Cl)ccc2Cl)s1)c1cccs1` is 49.6%; for `COc1cc(C2C3CC4CCCC[C@H]4N3[C@@]3(C(=O)Nc4cc(Cl)ccc43)C2C(=O)c2nc3ccccc3[nH]2)cc(OC)c1OC` (stereo partly specified) it is 42.2%; for `CC(=O)[C@@H]1CC[C@]2(C(N)=O)CC[C@]3(C)[C@H](CC[C@@H]4[C@@]5(C)CCCNC(C)(C)[C@@H]5CC[C@]43C)[C@@H]12` it is 88.3%. As to `O=S(=O)(NCCCNc1nccc(-c2c(-c3cccc(O)c3)nc3occn23)n1)c1ccc(Cl)cc1`, the growth is 73.2%. Same read-out and setting: the figure for `N#C/C(=C\c1ccc([N+](=O)[O-])s1)c1nc2cc(Br)ccc2s1` is -19.5% (active). Consider `Oc1ccc(C(c2ccc(O)cc2)c2ccc(Br)cn2)cc1`, for which the growth was 111%. The same measure, in the same setting: with `Cc1nc2sccn2c1-c1cn2ccsc2n1` the figure was 96.3%. Same read-out and setting: the figure for `CCOC(=O)/C(C#N)=C1/NNC(=Nc2cccnc2)S1` is 106%; for `O=S(=O)(NCCCNc1nccc(-c2c(-c3cccc(F)c3)nc3sccn23)n1)c1cccc2ccccc12` it is 38.5%. As for `CCCNC(=O)Oc1ccc(/C(=C(\C)c2ccccc2)c2ccc(OCCCN(C)C)cc2)cc1`, the growth was 75.7%.

As for `O=C(CSc1nc2sc3c(c2c(=O)n1-c1ccc(Cl)cc1)CCCC3)Nc1nc(-c2cccc(Br)c2)cs1`, the growth is 87.7%. Still for that read-out and setting: the figure for `O=C1c2ccc3c4c(ccc(c24)C(=O)N1CCCNCc1ccccc1F)C(=O)N(CCCNCc1ccccc1F)C3=O` is -11.7% (active); for `CCN(CC)c1ccc(/C=N/NC(=O)CSc2nc3ccccc3c(=O)n2CCc2ccc(S(N)(=O)=O)cc2)c(O)c1` it is 7.41% (active). The same measure, in the same setting: with `CCCCCN1C=C/C(=C\C(=O)N(C)c2ccc(Oc3ccccc3)cc2)c2ccccc21` the figure was 75.4%; with `C/C=C(\C)C(=O)NC1=CC[C@@]2(C)C(=CCC3C2CC[C@@]2(C)C3CC[C@@H]2C(C)N(C)C)C1=O` (stereo partly specified), 15.3%.

As for `C[C@H]1[C@H](C)CC[C@]2(C(=O)NCC#CCN3CCN(C)CC3)CC[C@]3(C)C(=CC[C@@H]4[C@@]5(C)Cc6c([nH]c7ccccc67)C(C)(C)[C@@H]5CC[C@]43C)[C@H]12`, the growth is 66.7%. The same measure, in the same setting: the figure for `CCOC(=O)c1cc(C(=O)c2ccc(Br)cc2)n2ccc(/C=C/c3cc[n+](CC(=O)c4ccc(OC)cc4)cc3)cc12` is -23.7% (active); for `NC(=NCCCOc1ccc(F)cc1)Nc1ccc(I)cc1` it is 79.3%. Still for that read-out and setting: the figure for `O=C(/C=C(/C=C/c1coc2ccccc12)OB(F)F)/C=C/c1coc2ccccc12` is 72.6%; for `COc1cc(NC(=O)CSc2nc3ccc(C)cc3c(=O)n2Cc2ccccc2)cc(OC)c1OC` it is 94.1%; for `Cc1ccc(C(=O)/C(=C\c2ccc([N+](=O)[O-])cc2)S(=O)Cc2ccc(F)cc2)cc1` (stereo unspecified) it is 3.64% (active).

For the molecule `COc1cc2oc(-c3cccc(C(=O)Nc4ccccc4)c3)cc(=O)c2c(O)c1OC`, the growth was 100%. For the molecule `COc1ccc(C(=O)/C=C/c2cc3ccccc3n3nnnc23)cc1`, the growth was 101%. In the case of `Cc1nc2sccn2c1-c1nc2sccn2c1/C=C1/C(=O)Nc2ccccc21`, the growth is 35%. `COc1cc2c(c(OC)c1OC)CCC(c1cccc(NC(=O)c3cccc(Br)c3)c1)O2` (stereo unspecified): the growth was 88%.

For `CCCCCN1C=C/C(=C\C(=O)N(C)c2ccccc2Br)c2ccccc21`, the growth is 96%. The same measure, in the same setting: with `COc1ccc(C(=O)c2cc(OC)c(OC)c(OC)c2)cc1O` the figure was 5.92% (active); with `CC(C)(C)c1cc(C=O)cc(C(C)(C)C)c1O`, 14.3%. Turning to `CCOC(=O)c1nc2c3ccccc3ccn2c1C(=O)OCC`, the growth is 96.1%. On the same count and under the same terms, the figure for `CC(C)=CCC[C@](C)(O)[C@H]1CC[C@]2(C)[C@@H]1CC[C@@H]1[C@@]3(C)C/C(=C/c4ccccc4)C(=O)C(C)(C)[C@@H]3CC[C@]12C` is 87.8%; for `C=C(C)[C@@H]1CC[C@]2(C(=O)N3CCN(C)CC3)CC[C@]3(C)[C@H](CC[C@@H]4[C@@]5(C)CC[C@H](O)C(C)(C)[C@@H]5CC[C@]43C)[C@@H]12` it is -36.6% (active).

In the next test the test system is MOLT-4 leukemia. The description is as above. To be noted: 10 µM unless noted.
Regarding `c1ccc(Cn2cnc3ccc(-c4nc(-c5ccc6c(c5)ncn6C5CCCCC5)cn5ccnc45)cc32)cc1`, the growth was 4.39% (active).

As to `N/C(=N\C(N)=N\c1nc2ccccc2s1)c1cccc(Cl)c1`, the growth was 72.5%. Same read-out and setting: with `O=C(Cc1ccccc1)NNc1nc(Cl)nc(N2CCN(C(c3ccccc3)c3ccccc3)CC2)n1` the figure was 36.3%; with `CCN(CC)c1ccc(C(=O)c2ccccc2)cc1`, 87.6%. Still for that read-out and setting: the figure for `O=C(Nc1ncc(Cc2cc(Cl)ccc2Cl)s1)c1cccs1` is 63.2%.

Consider `COc1cc(C2C3CC4CCCC[C@H]4N3[C@@]3(C(=O)Nc4cc(Cl)ccc43)C2C(=O)c2nc3ccccc3[nH]2)cc(OC)c1OC` (stereo partly specified), for which the growth was 14%.

Take `CC(=O)[C@@H]1CC[C@]2(C(N)=O)CC[C@]3(C)[C@H](CC[C@@H]4[C@@]5(C)CCCNC(C)(C)[C@@H]5CC[C@]43C)[C@@H]12`: the growth is 60.5%. Same read-out and setting: with `O=S(=O)(NCCCNc1nccc(-c2c(-c3cccc(O)c3)nc3occn23)n1)c1ccc(Cl)cc1` the figure was 71.3%; with `N#C/C(=C\c1ccc([N+](=O)[O-])s1)c1nc2cc(Br)ccc2s1`, -18.8% (active); with `Oc1ccc(C(c2ccc(O)cc2)c2ccc(Br)cn2)cc1`, 101%.

As for `CCOC(=O)/C(C#N)=C1/NNC(=Nc2cccnc2)S1`, the growth was 106%. The same measure, in the same setting: with `O=S(=O)(NCCCNc1nccc(-c2c(-c3cccc(F)c3)nc3sccn23)n1)c1cccc2ccccc12` the figure was 29.3%. Still for that read-out and setting: the figure for `CCCNC(=O)Oc1ccc(/C(=C(\C)c2ccccc2)c2ccc(OCCCN(C)C)cc2)cc1` is 66.5%; for `O=C(CSc1nc2sc3c(c2c(=O)n1-c1ccc(Cl)cc1)CCCC3)Nc1nc(-c2cccc(Br)c2)cs1` it is 87.1%; for `O=C1c2ccc3c4c(ccc(c24)C(=O)N1CCCNCc1ccccc1F)C(=O)N(CCCNCc1ccccc1F)C3=O` it is -28.9% (active). For `CCN(CC)c1ccc(/C=N/NC(=O)CSc2nc3ccccc3c(=O)n2CCc2ccc(S(N)(=O)=O)cc2)c(O)c1`, the growth was 7.09% (active). Still for that read-out and setting: with `CCCCCN1C=C/C(=C\C(=O)N(C)c2ccc(Oc3ccccc3)cc2)c2ccccc21` the figure was 70.8%; with `C/C=C(\C)C(=O)NC1=CC[C@@]2(C)C(=CCC3C2CC[C@@]2(C)C3CC[C@@H]2C(C)N(C)C)C1=O` (stereo partly specified), 47%; with `C[C@H]1[C@H](C)CC[C@]2(C(=O)NCC#CCN3CCN(C)CC3)CC[C@]3(C)C(=CC[C@@H]4[C@@]5(C)Cc6c([nH]c7ccccc67)C(C)(C)[C@@H]5CC[C@]43C)[C@H]12`, 44.6%. Still for that read-out and setting: the figure for `CCOC(=O)c1cc(C(=O)c2ccc(Br)cc2)n2ccc(/C=C/c3cc[n+](CC(=O)c4ccc(OC)cc4)cc3)cc12` is 68.3%; for `NC(=NCCCOc1ccc(F)cc1)Nc1ccc(I)cc1` it is 40.9%. Same read-out and setting: the figure for `O=C(/C=C(/C=C/c1coc2ccccc12)OB(F)F)/C=C/c1coc2ccccc12` is 85.5%; for `Cc1ccc(C(=O)/C(=C\c2ccc([N+](=O)[O-])cc2)S(=O)Cc2ccc(F)cc2)cc1` (stereo unspecified) it is 1.47% (active). Regarding `COc1cc2oc(-c3cccc(C(=O)Nc4ccccc4)c3)cc(=O)c2c(O)c1OC`, the growth is 99.7%. Same read-out and setting: the figure for `COc1ccc(C(=O)/C=C/c2cc3ccccc3n3nnnc23)cc1` is 103%. Still for that read-out and setting: with `COc1cc2c(c(OC)c1OC)CCC(c1cccc(NC(=O)c3cccc(Br)c3)c1)O2` (stereo unspecified) the figure was 74.3%; with `CCCCCN1C=C/C(=C\C(=O)N(C)c2ccccc2Br)c2ccccc21`, 89.3%.

For `COc1ccc(C(=O)c2cc(OC)c(OC)c(OC)c2)cc1O`, the growth is 15.4%. On to `CC(C)(C)c1cc(C=O)cc(C(C)(C)C)c1O`, for which the growth is 14.8%. Still for that read-out and setting: the figure for `CCOC(=O)c1nc2c3ccccc3ccn2c1C(=O)OCC` is 95.4%; for `C=C(C)[C@@H]1CC[C@]2(C(=O)N3CCN(C)CC3)CC[C@]3(C)[C@H](CC[C@@H]4[C@@]5(C)CC[C@H](O)C(C)(C)[C@@H]5CC[C@]43C)[C@@H]12` it is -35.7% (active).
